This note sets out measurements from PubChem BioAssay (NCATS).

Assay [1] has as its target Atrial natriuretic peptide receptor 1 (Homo sapiens) (UniProt P16066). Put plainly: Natriuretic polypeptide receptor (hNpr1) antagonism - Pilot screen (AID 1347049; calls by dose curve;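 further: agonist-evoked cGMP luminescence read 20 min after hNppA addition; series mostly up to about 58 µM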). In short, it runs like this:
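HEK293 cells co-expressing hNpr1 and the GloSensor pGS-40F cGMP luciferase sensor were preloaded with 2% GloSensor reagent for 2 h. Compounds were added for 30 min at room temperature, then cells were stimulated with 0.1 nM hNppA for 20 min before luminescence readout.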

The target in assay [2] is Atrial natriuretic peptide receptor 2 (Homo sapiens) (UniProt P20594). As to the kind of experiment: Natriuretic polypeptide receptor (hNpr2) antagonism - Pilot subtype selectivity assay (AID 1347050; calls by dose curve). Summed up:
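cGMP-sensor HEK293/hNpr2 cells; 2% GloSensor reagent 2 h RT; compounds 30 min; baseline luminescence read; 1 nM hNppC agonist 20 min RT; final luminescence read by CCD camera. Antagonism = reduced post-agonist signal.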

The nature of assay [3]: NS1 protein of Zika virus - qHTS assay to identify small molecule inhibitors in human HEK 293 cells (AID 1347053). Further: series mostly up to about 46 µM; nearly all actives have a fitted effect of over 55% in size. In short, it runs like this:
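HEK 293; 20 h pre-culture, 37 C/5% CO2; cpd 1 h pre-infection; ZIKV MR766, MOI = 0.5, 24 h, 37 C; TR-FRET NS1 readout (two anti-NS1 Abs); norm. to no-virus vs infected.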
In general terms: Quantitative high-throughput screening tests each substance at several concentrations.

Assay [4] addresses T1, Tyrosine-protein phosphatase non-receptor type substrate 1 (Homo sapiens) + Leukocyte surface antigen CD47 (Homo sapiens) (UniProt P78324+Q08722). Put plainly: CD47-SIRPalpha protein protein interaction - LANCE assay qHTS validation (AID 1347057; active means well fitted curve in the direction sought with a large enough effect in the signal ratio, with a control signal flat, not every such curve was filed as active; the % refers to the signal ratio; further: series mostly up to about 38 µM). In short, it runs like this: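 First, His-tagged CD47 and Eu-labelled anti-His antibody met the compound for 30 min; next, site-specifically biotinylated SIRPalpha was added for 30 min; finally streptavidin-APC was added before reading the TR-FRET ratio.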
Background: In TR-FRET formats the signal depends on donor and acceptor labels being close together.

Assay [5] addresses T1, Tyrosine-protein phosphatase non-receptor type substrate 1 (Homo sapiens) + Leukocyte surface antigen CD47 (Homo sapiens). As to the kind of experiment: CD47-SIRPalpha protein protein interaction - HTRF assay qHTS validation (AID 1347058; active means well fitted curve in the direction sought with a large enough effect in the signal ratio, not every such curve was filed as active; the % refers to the signal ratio; further: series mostly up to about 38 µM). Summed up:
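TR-FRET read (Ch1/Ch2 ratio) of soluble extracellular CD47 and Avi-biotinylated SIRPalpha domains in PBS pH 7.4 with 0.05% IGEPAL; 7-point compound titration. Sequential 30 min room-temperature steps; non-biotinylated SIRPalpha as control inhibitor.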

For assay [6] the target is unchanged. Put plainly: CD47-SIRPalpha protein protein interaction - Alpha assay qHTS validation (AID 1347059).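 Further: bead proximity luminescence from CD47 binding SIRPalpha after compound preincubation with SIRPalpha.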 Further: potency means the concentration at half of the fitted maximal effect. In short, it runs like this:
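Soluble extracellular domains: Avi-tag biotinylated SIRPalpha (25 nM) preincubated 30 min RT with compound, then 6His-CD47 (12.5 nM) 30 min; Ni-NTA acceptor and streptavidin donor beads (10 ug/mL) 30 min, AlphaScreen read. PBS pH 7.4, 0.05% IGEPAL.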

In assay [7] the target is Parathyroid hormone/parathyroid hormone-related peptide receptor (Homo sapiens) (UniProt Q03431). Put plainly: qHTS for PTHR1 Agonists: Optimization Screen against the NCGC LOPAC library (AID 1347079).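 Further: GloSensor cAMP luminescence in HEK-293 GP2 cells expressing human PTHR1 with IBMX.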 Summed up: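 Agonist readout: GloSensor cAMP luminescence, read after 15 min at room temperature. HEK-293-derived GP2 line carries PTHR1; compounds tested as a titration for 1 hr at 37C in presence of IBMX. M-PTH (1-15) served as control.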
Sequence of Parathyroid hormone/parathyroid hormone-related peptide receptor (Homo sapiens) (Q03431 whole entry, looked up): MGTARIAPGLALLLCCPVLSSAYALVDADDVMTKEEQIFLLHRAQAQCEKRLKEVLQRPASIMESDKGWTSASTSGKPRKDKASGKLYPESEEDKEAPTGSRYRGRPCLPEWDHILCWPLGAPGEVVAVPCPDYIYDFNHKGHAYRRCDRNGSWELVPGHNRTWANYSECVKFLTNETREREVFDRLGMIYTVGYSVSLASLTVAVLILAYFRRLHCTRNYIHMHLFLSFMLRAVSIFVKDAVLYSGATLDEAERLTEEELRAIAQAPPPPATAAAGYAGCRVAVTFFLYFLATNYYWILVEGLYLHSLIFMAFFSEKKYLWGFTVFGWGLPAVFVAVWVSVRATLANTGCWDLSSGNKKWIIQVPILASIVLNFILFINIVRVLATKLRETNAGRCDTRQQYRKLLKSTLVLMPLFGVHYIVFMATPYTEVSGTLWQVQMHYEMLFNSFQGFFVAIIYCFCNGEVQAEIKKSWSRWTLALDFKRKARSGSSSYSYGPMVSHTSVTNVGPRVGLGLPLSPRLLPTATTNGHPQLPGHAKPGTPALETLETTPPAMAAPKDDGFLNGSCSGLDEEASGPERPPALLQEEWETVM

Assay [8] is described as follows: qHTS for Inhibitors of the Functional Ribonucleoprotein Complex (vRNP) of Lassa (LASV) Arenavirus: Viability assay - alamar blue signal for LASV Primary Screen (AID 1347083; calls by dose curve; tested in HEK293 reporter line; further: nearly all actives have a fitted effect of over 80% in size; further: potency means the concentration at half of the fitted maximal effect).
The nature of assay [9]: qHTS for Inhibitors of the Functional Ribonucleoprotein Complex (vRNP) of Lymphocytic Choriomeningitis Arenaviruses (LCMV): Viability assay - alamar blue signal for LCMV Primary Screen (AID 1347085; calls by dose curve; tested in HEK293 reporter line; further: series mostly up to about 57 µM; nearly all actives have a fitted effect of over 80% in size).
Assay [10] is described as follows: qHTS for Inhibitors of the Functional Ribonucleoprotein Complex (vRNP) of Lassa (LASV) Arenavirus: LASV Primary Screen - GLuc reporter signal (AID 1347082; calls by dose curve; tested in HEK293 reporter line; further: nearly all actives have a fitted effect of over 60% in size; further: potency means the concentration at half of the fitted maximal effect).
Assay [11] addresses Nucleoprotein (Lymphocytic choriomeningitis virus (strain Armstrong)) (UniProt P09992). Put plainly: qHTS for Inhibitors of the Functional Ribonucleoprotein Complex (vRNP) of Lymphocytic Choriomeningitis Arenaviruses (LCMV): LCMV Primary Screen - GLuc reporter signal (AID 1347086; calls by dose curve; further: series mostly up to about 57 µM; nearly all actives have a fitted effect of over 70% in size).

Results filed as inconclusive are left out. Activity calls are given as the source filed them. Unless noted, the call rests on the fitted dose curve; in most records, active means well fitted curve in the direction sought with a large enough effect; inconclusive means small, poorly fitted or top-dose-only effect, or another doubt; inactive means no such curve, though single readings can be large; an effect the other way counts as inactive or inconclusive.

Sequence of Nucleoprotein (Lymphocytic choriomeningitis virus (strain Armstrong)) (P09992 whole entry, looked up): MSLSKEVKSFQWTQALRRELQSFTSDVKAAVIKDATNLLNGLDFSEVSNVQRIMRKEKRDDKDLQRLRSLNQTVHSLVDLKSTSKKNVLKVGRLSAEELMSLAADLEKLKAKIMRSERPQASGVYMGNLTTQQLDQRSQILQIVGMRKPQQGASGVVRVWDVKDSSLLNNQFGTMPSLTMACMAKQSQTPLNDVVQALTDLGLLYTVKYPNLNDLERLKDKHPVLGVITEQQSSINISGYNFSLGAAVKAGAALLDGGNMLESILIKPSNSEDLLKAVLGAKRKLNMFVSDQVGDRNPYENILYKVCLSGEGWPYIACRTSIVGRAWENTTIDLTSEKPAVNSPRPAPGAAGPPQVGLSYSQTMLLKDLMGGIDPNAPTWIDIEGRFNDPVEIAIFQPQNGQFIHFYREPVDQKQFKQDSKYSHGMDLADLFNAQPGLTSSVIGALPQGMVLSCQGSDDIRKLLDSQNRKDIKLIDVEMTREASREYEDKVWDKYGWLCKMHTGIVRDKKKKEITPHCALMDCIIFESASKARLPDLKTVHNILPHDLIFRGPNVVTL
T1 sequence (P78324 whole entry, looked up): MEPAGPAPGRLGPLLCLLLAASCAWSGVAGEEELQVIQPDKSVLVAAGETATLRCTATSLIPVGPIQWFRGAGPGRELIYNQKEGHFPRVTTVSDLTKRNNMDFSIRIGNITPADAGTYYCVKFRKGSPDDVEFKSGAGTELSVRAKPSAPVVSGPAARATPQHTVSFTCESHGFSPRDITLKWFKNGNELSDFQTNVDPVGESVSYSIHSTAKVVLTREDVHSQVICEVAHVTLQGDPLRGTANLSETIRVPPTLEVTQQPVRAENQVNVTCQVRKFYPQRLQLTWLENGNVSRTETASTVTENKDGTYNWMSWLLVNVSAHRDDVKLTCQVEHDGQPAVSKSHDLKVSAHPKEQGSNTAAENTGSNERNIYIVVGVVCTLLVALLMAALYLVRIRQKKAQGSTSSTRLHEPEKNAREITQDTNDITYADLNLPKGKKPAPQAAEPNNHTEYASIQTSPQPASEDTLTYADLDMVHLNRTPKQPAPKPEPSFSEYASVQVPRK
T1 sequence (Q08722 whole entry, looked up): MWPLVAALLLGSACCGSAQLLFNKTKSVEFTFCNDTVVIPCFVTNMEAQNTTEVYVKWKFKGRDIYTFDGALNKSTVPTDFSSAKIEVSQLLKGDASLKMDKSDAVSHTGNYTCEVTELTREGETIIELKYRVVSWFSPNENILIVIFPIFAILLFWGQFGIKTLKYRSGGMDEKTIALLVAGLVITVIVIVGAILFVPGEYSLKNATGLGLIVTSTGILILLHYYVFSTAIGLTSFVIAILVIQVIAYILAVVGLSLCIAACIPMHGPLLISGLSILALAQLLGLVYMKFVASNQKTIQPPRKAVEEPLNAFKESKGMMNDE
Sequence of Atrial natriuretic peptide receptor 2 (Homo sapiens) (P20594 whole entry, looked up): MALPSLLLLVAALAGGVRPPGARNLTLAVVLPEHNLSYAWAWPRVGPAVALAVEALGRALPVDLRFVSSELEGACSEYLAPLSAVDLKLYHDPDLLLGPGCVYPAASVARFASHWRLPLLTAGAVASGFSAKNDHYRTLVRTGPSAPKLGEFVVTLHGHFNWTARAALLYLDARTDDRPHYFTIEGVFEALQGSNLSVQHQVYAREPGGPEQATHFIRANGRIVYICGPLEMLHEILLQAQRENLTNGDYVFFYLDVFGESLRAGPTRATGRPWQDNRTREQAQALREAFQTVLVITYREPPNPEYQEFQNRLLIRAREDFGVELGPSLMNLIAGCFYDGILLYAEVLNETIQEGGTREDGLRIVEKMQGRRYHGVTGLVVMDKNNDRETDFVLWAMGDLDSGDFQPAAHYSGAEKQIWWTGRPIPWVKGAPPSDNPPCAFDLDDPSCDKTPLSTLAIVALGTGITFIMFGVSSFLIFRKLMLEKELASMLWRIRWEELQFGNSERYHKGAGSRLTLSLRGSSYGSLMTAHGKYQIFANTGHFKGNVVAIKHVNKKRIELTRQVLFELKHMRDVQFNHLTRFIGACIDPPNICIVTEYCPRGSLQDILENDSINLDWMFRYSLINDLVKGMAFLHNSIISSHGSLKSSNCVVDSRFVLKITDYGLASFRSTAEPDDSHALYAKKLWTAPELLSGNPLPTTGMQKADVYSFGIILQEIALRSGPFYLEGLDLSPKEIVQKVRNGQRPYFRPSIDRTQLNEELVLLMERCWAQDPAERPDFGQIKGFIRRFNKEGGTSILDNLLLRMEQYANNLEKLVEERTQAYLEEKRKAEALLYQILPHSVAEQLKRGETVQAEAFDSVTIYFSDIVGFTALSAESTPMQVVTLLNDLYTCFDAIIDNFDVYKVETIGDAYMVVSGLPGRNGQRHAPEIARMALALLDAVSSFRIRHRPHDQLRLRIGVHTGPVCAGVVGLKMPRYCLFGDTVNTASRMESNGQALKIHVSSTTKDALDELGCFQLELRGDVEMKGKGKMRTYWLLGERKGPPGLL
Sequence of Atrial natriuretic peptide receptor 1 (Homo sapiens) (P16066 whole entry, looked up): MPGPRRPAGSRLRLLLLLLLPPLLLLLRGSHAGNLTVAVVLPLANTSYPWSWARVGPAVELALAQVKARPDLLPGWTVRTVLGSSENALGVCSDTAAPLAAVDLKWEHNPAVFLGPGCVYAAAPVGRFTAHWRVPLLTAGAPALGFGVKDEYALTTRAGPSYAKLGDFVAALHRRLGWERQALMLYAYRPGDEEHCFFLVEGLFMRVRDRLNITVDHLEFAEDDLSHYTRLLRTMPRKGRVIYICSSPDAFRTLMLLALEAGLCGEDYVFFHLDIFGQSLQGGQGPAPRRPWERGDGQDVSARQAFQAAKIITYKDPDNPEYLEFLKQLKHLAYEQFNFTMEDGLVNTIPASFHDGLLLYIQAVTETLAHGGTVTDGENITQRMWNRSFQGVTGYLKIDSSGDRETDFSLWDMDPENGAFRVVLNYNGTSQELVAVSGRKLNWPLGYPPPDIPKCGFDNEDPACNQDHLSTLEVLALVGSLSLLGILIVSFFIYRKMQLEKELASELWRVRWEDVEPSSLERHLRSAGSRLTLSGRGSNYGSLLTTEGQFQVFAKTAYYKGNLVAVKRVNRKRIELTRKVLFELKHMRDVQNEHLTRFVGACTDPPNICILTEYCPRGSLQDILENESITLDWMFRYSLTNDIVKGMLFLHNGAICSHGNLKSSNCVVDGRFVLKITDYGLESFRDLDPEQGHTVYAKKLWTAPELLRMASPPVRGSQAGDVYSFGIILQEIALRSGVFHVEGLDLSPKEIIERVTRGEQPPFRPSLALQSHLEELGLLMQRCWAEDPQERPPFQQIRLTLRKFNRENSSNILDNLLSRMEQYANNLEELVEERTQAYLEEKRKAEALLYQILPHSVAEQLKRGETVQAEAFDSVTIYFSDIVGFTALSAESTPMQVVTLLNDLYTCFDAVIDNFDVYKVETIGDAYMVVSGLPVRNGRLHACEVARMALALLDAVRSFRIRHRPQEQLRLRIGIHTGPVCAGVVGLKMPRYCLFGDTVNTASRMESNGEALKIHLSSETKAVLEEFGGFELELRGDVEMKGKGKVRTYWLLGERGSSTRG

As to `O=C1C=CC(=O)C=C1`, the Potency result in [1], in [2], in assay [4], in assay [6], in [7] and in assay [8] was “inactive” throughout. Also, the Potency result in [9] is “inactive”. In addition, the result in assay [3] and in [5] was inactive.
For `C[N+]1(C)[C@@H]2CC(OC(=O)[C@H](CO)c3ccccc3)C[C@H]1[C@H]1O[C@@H]12` (stereo not given in full), the Potency entry in assay [10], in assay [8], in [9] and in assay [11] was “inactive” throughout.
In the case of `O=C1/C(=C/c2ccccc2)C[C@@]2(O)[C@H]3Cc4ccc(O)c5c4[C@@]2(CCN3CC2CC2)[C@H]1O5`, the Potency entry in assay [4] and in assay [6] was “inactive” throughout.
Consider `CN1CC[C@@]2(C)c3cc(O)ccc3N(C)C12` (stereo not given in full), for which the Potency entry in [1], in assay [2], in [4], in assay [6], in [7] and in assay [10] was “inactive” each time. The Potency entry in assay [8], in [9] and in assay [11] was “inactive” each time. Further, the compound was called inactive in assay [3].
Turning to `CCCCCCC(C)(C)c1ccc([C@@H]2C[C@H](O)CC[C@H]2CCCO)c(O)c1`, the Potency result in [1], in assay [2], in [7], in [10] and in assay [9] was “inactive” in each case.
Turning to `CN(C(=O)Cc1ccc(Cl)c(Cl)c1)C(CN1CCCC1)c1cccc(OCC(=O)O)c1` (stereo not given), the Potency entry in assay [1], in assay [2], in assay [4], in [6], in assay [7] and in assay [10] was “inactive” in each case. In addition, the Potency entry in assay [8], in assay [9] and in assay [11] was “inactive” in each case. Moreover, the outcome in [3] and in [5] was inactive.
Regarding `CCCN1CCc2cc(O)cc3c2[C@H]1Cc1ccc(O)c(O)c1-3`, the Potency result in assay [2], in assay [6], in [7], in assay [10], in assay [8] and in [9] was “inactive” in each case. Further, in [11], the Potency entry is “inactive”. The compound was called inactive in assay [3].
As for `Cc1o[nH]c(=O)c1CC(N)C(=O)O` (stereo not given), the Potency entry in assay [1], in assay [2], in assay [4], in assay [6], in assay [7] and in assay [10] was “inactive” each time. The Potency result in [8], in assay [9] and in assay [11] was “inactive” throughout. Moreover, the result in assay [3] and in assay [5] was inactive.
In the case of `NC(=O)COc1c(F)cc(SCCNS(=O)(=O)c2ccccc2)cc1F`, the Potency result in [1], in assay [2], in [4], in assay [6], in assay [7] and in assay [10] was “inactive” in each case. Further, the Potency entry in [8], in assay [9] and in assay [11] was “inactive” each time. Also, the call in [3] and in assay [5] was inactive.
Regarding `Nc1ccc(CCN2CCN(c3cccc(C(F)(F)F)c3)CC2)cc1`, the Potency entry in assay [1], in assay [2], in [4], in assay [6], in [7] and in [10] was “inactive” each time. The Potency entry in assay [8], in assay [9] and in assay [11] was “inactive” each time. For the same compound, the outcome in assay [3] and in assay [5] was inactive.
Consider `CC(C)(C)OC(=O)NC1[C@H]2CNC[C@@H]12` (stereo not given in full), for which the outcome in assay [3] and in [5] was inactive. Besides, the Potency result in [4] and in assay [6] was “inactive” throughout.
In the case of `CNc1ccc2oc(C[C@H]3O[C@@]4(CC[C@H]3C)O[C@H]([C@H](C)C(=O)c3ccc[nH]3)[C@H](C)C[C@H]4C)nc2c1C(=O)O`, the Potency result in assay [2], in assay [4], in assay [6], in assay [7], in assay [9] and in [11] was “inactive” throughout. For the same compound, the outcome in assay [5] was inactive. Moreover, the figures for the Potency in [10] and in assay [8] were 7.08 µM (active) and 11.2 µM (active), respectively.
As for `CC(=O)c1c(O)c(C)c(O)c(Cc2c(O)c3c(c(C(=O)/C=C/c4ccccc4)c2O)OC(C)(C)C=C3)c1O`, the Potency entry in assay [1], in assay [4], in assay [7], in [10], in assay [8] and in assay [9] was “inactive” each time. For the same compound, the Potency result in [11] was “inactive”. The Potency in assay [6] is 16.5 µM (active).
Consider `CC(C)CC(NP(=O)(O)O[C@@H]1O[C@@H](C)[C@H](O)[C@@H](O)[C@H]1O)C(=O)NC(Cc1c[nH]c2ccccc12)C(=O)O` (stereo not given in full), for which the Potency entry in assay [10], in assay [8], in [9] and in assay [11] was “inactive” in each case.
With `C=CCN1C[C@@H](C)N([C@H](c2ccc(C(=O)N(CC)CC)cc2)c2cccc(OC)c2)C[C@@H]1C`, the Potency result in assay [2], in assay [4], in assay [6] and in assay [7] was “inactive” each time. The outcome in assay [5] was inactive.
Consider `C=CCN1CCc2cccc3c2[C@H]1Cc1ccc(O)c(O)c1-3`, for which the Potency entry in assay [2], in [7], in [10], in [8], in assay [9] and in assay [11] was “inactive” each time.
For `C[N+]1(C)CCC(OC(=O)C(c2ccccc2)c2ccccc2)CC1`, the Potency entry in assay [10], in assay [8], in [9] and in [11] was “inactive” throughout.
In the case of `N#C/C(=C/c1ccc(O)c(O)c1)C(N)=S`, the Potency result in assay [1], in assay [2], in [10], in assay [8], in [9] and in assay [11] was “inactive” each time. Moreover, in assay [3], the outcome was inactive.
As for `C[N+]1(C)CCc2cc3c(cc2[C@H]1[C@@H]1OC(=O)c2c1ccc1c2OCO1)OCO3`, the Potency result in assay [2], in assay [4], in assay [6], in assay [7], in assay [10] and in assay [8] was “inactive” each time. Moreover, the Potency result in assay [9] and in [11] was “inactive” in each case. Moreover, the result in assay [3] and in [5] was inactive.
As for `Oc1ccc2c3c1O[C@H]1c4[nH]c5ccccc5c4C[C@@]4(O)C(C2)N(CC2CC2)CCC314` (stereo not given in full), the Potency entry in assay [1], in assay [2], in assay [4], in assay [6], in [7] and in assay [10] was “inactive” in each case. Also, the Potency result in assay [8], in assay [9] and in [11] was “inactive” each time. For the same compound, the compound was classed as inactive in [3] and in assay [5].
`CC1OC1P(=O)(O)O` (stereo not given): the Potency result in [10], in [8], in assay [9] and in assay [11] was “inactive” throughout.
As for `NC(C(=O)O)c1cc(=O)[nH]o1` (stereo not given), the Potency entry in assay [2], in assay [4], in assay [6], in assay [7], in assay [10] and in [8] was “inactive” each time. Moreover, the Potency entry in [9] and in assay [11] was “inactive” each time. Also, the result in [3] was inactive.
Consider `O=c1ccc2[nH]cc(C3=CCNCC3)c2[nH]1`, for which, in assay [3], the outcome was inactive. Further, the Potency entry in assay [4] and in assay [6] was “inactive” throughout.
Take `[Cl-].[Cl][Pt].[NH2-].[NH2-].c1ccncc1`: the compound was called inactive in assay [3].
For the compound `CCN(CC)c1ncnc2c1ncn2[C@@H]1O[C@H](COP(=O)(O)OP(=O)(O)C(Br)(Br)P(=O)(O)O)[C@@H](O)[C@H]1O`, the Potency result in assay [10], in assay [8], in [9] and in [11] was “inactive” each time.
`C[C@]12Cc3cn4c(nc3C=C1CCC1C2CC[C@@]2(C)[C@H]1CC[C@@]2(O)C#N)nc1ccccc14` (stereo not given in full): in [3], the call was inactive. In addition, the Potency entry in assay [4], in assay [6] and in assay [7] was “inactive” each time.
